The full list was thinned out, with hits kept by preference.
Tgondii IFNg – T. gondii growth inhibition under IFN-gamma; Toxoplasma gondii growth in IFN-gamma-treated host cells; hits give low values; hit rate 3.8% among 69,000; activity change, negative = inhibition, % (concentration not given with the values); in the data active = activity change below about -70%, passing the limit was not always enough;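 note: host cells are HeLa cells infected with Toxoplasma gondii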
Each line names hits and unclear results; the compound was inactive in the other large screens; ! = a repeat was not active.

Cc1ccc(-n2nc(C)c3c2NC(=O)CC3c2ccncc2Cl)cc1 (stereo not given)	none
NS(=O)(=O)c1ccc(NC(=O)CSC2=NC(=O)C(c3ccccc3)C(=O)N2)cc1 (stereo not given)	none
CC1CCN(S(=O)(=O)c2ccc3c(ccc(=O)n3CC(=O)Nc3cccc(F)c3)c2)CC1	Tgondii IFNg -81
Cc1cccc(C2=NC3(CCN(CC(=O)Nc4ccc(C(C)C)cc4)CC3)NC2=O)c1	none
C/C=C/C(=O)Nc1ccccc1-c1ccc(-c2ccn[nH]2)cc1	Tgondii IFNg -93
CCOC(=O)[C@H](CCc1ccccc1)N[C@H]1CS[C@H](c2cccs2)CN(CC(=O)O)C1=O	none
Cc1nc(-c2cccc(F)c2)sc1CCNS(=O)(=O)c1ccc2c(c1)OCCO2	none
Cn1cnc2c1C(C(=O)N1CCN(c3ccccc3)CC1)N(S(C)(=O)=O)CC2 (stereo not given)	none
CCOc1ccc(-c2nc3c(s2)CN(C(=O)Nc2ccccc2CC)CC3)cc1	none
Cc1noc(-c2cc(=O)n(CC(=O)NC3CCCC3)c3ccccc23)n1	none
COc1cccc(-c2ccc3n(c2=O)C[C@@H]2[C@@H](CO)[C@H](C(=O)N(C)C)[C@H]3N2C(=O)c2ccccn2)c1	none
Cc1nc(OCC(=O)Nc2ccc(Br)cc2)c2ccccc2n1	none
CCN(CC)CCOc1ccc(/C(=C(\Cl)c2ccccc2)c2ccccc2)cc1	Tgondii IFNg -80
Cc1ccc(NC(=O)CN2C(=O)CCc3cc(S(=O)(=O)N4CCC(C)CC4)ccc32)cc1N(C)C	none
CCc1nnc(CN(C)Cc2cccc(C(=O)Nc3cnn(C)c3)c2)o1	none
CC(=O)Nc1ccc(C(=O)N(c2ccc(C)cc2)C2(C(=O)NCc3ccccc3)CCN(C(C)=O)CC2)cc1	none
COc1ccccc1Nc1nc(-c2nnc(-c3ccccc3)o2)nc2ccccc12	Tgondii IFNg -92
O=C(Nc1ccc(F)cc1)c1nc(Nc2ccc(Cl)cc2)c2ccccc2n1	none
CNC(=O)c1ccc(-c2nc(CN3CCN(c4ccccc4)CC3)c(C)o2)cc1	none
COc1cccc(C#Cc2ccc3c(c2)O[C@@H](CN(C)C(=O)CN2CCOCC2)[C@@H](C)CN([C@H](C)CO)S3(=O)=O)c1	none
CCc1nc(C)c(C(=O)N2CCC(O)(c3cccnc3)CC2)s1	none
C[C@H](CO)N1C[C@H](C)[C@H](CN(C)S(=O)(=O)c2ccccc2)OCCCC[C@H](C)Oc2ccc(NC(=O)Nc3ccc4c(c3)OCO4)cc2C1=O	none
CC1CCN(S(=O)(=O)c2ccc3c(ccc(=O)n3CC(=O)Nc3ccc(F)c(Cl)c3)c2)CC1	none
CS(=O)(=O)c1ccc(-c2cnc(N)c(C(=O)Nc3ccccc3)n2)cc1	Tgondii IFNg -86
CC(=O)Nc1nc(C2CCN(C(=O)c3ccn(C)n3)CC2)cs1	none
C/C=C/c1ccc(C2[C@@H]3CN(C(=O)NC4CCCCC4)C[C@H]2N3)cc1 (stereo not given in full)	none
COc1ccc(O)c(C2=Nc3ccccc3N=C(c3ccccc3)C2)c1	none
Fc1cnc(N2CCC3(COCc4cnc(-c5ccccc5)nc43)C2)nc1 (stereo not given)	none
CN1CCN(C(=O)C[C@@H]2CC[C@@H]3[C@H](COC[C@@H](O)CN3C(=O)Nc3ccc4c(c3)OCO4)O2)CC1	none
Cc1ccc(Nc2nc(Nc3ccc(C)cc3)nc(Sc3nncn3C)n2)cc1	Tgondii IFNg -75
CO[C@H]1CN(C)C(=O)c2cc(NC(=O)c3nc4ccccc4s3)ccc2OC[C@H](C)NC[C@H]1C	Tgondii IFNg -110.6
Cc1nc(Nc2n[nH]c3c2CN(C(=O)N[C@H](CN(C)C)c2ccccc2)C3(C)C)c2sccc2n1	Tgondii IFNg -75
O=C(CN1C(=O)CCc2cc(S(=O)(=O)N3CCCC3)ccc21)Nc1ccc2c(c1)OCCO2	none
COc1cccc(-c2nn(CC3CC3)c3c2[C@@H]2CN(Cc4ccccc4)C[C@@H]2C3)c1	none
CCCc1ncc(-c2ccc(OCC)c(OCC)c2)[nH]1	none
Cc1c(S(=O)(=O)N2CCCN(C(=O)OC(C)(C)C)CC2)cnn1-c1ccccc1	none
COC(=O)CCC(=O)N1CCc2c([nH]c3ccccc23)C1c1ccc(SC)cc1 (stereo not given)	none
O=C(Nc1cccc(Cl)c1)Nc1ncc(CCNc2ncnc3ccsc23)s1	Tgondii IFNg -73.1
CC(C)N1CCNC(=O)C1CC(=O)N(C)Cc1nc2ccccc2[nH]1 (stereo not given)	none
O=C(O)CCSc1nc2ccccc2s1	none
CCc1cccc(NC(=O)CCC(=O)N2CCN(c3cccc(C)n3)CC2)c1	none
CSc1ccc(C2c3[nH]c4ccccc4c3CCN2C(=O)c2ccccc2Cl)cc1 (stereo not given)	none
COc1ccc2c3c([nH]c2c1)[C@H](CO)N(C)CC31CCN(S(=O)(=O)c2cn(C)cn2)CC1	none
c1ccc(-n2cc(C3NCCc4[nH]cnc43)c(-c3ccncc3)n2)cc1 (stereo not given)	none
COc1ccc(-c2nc(C)c(CCNS(=O)(=O)c3ccc(C)cc3)s2)cc1OC	none
Cn1ccnc1CN1CCC2(COCCN(C(=O)c3cccs3)C2)C1 (stereo not given)	none
Cc1oc(-c2ccc(NC(=O)c3ccsc3)cc2)nc1Cn1cccn1	none
COCCN1CCO[C@H]2CN(S(=O)(=O)c3cn(C)cn3)CC[C@@H]2C1	none
OCCNc1cc(-c2nccc(C3CCCC3)n2)c2cc[nH]c2n1	none
C[C@@H]1CCCCO[C@H](CN(C)S(=O)(=O)c2ccc(Cl)cc2)[C@H](C)CN([C@@H](C)CO)C(=O)c2cc(NC(=O)Nc3ccc(C(F)(F)F)cc3)ccc2O1	none
CCC(C(=O)NCCN1CCCC1)n1c2ccccc2c2cnn(C)c(=O)c21 (stereo not given)	none
COc1ccccc1N(Cc1nc(-c2ccc(C)cc2)oc1C)S(=O)(=O)c1ccc(C)cc1	none
Cc1cccc2cc(CO)c(N3CCC(CO)(Cc4ccccc4)CC3)nc12	Tgondii IFNg -77
Cc1c(CN(C)Cc2cccc(C(C)(C)C)c2O)cnn1C	Tgondii IFNg -93
CCn1cnc(NC(=O)N(C)Cc2cccc3ncccc23)n1	none
CC(C)CC1c2[nH]c3ccccc3c2CCN1C(=O)CCC(=O)N(C)C (stereo not given)	none
Cc1csc2c(N3CCc4nnc(C5CCCO5)n4CC3)ncnc12 (stereo not given)	none
Cc1nc(CC(=O)NCc2scnc2-c2ccccc2)cs1	none
CCCCN(C)C(=O)c1cnc(-c2noc3cc(NCC4CC4)ccc23)s1	Tgondii IFNg -82
Cc1c(-c2ccnc(N)n2)nnn1-c1ccc(Cl)cc1Cl	Tgondii IFNg -109
Cn1cc(CN2CCCC2c2cncc(Nc3ccccn3)n2)c2cc(F)ccc21 (stereo not given)	Tgondii IFNg -100
COCCSc1nnc(NC(=O)c2ccco2)s1	none
O=C(NCc1cccc(Cl)c1)c1c(O)c2cccnc2n(-c2ccccc2)c1=O	Tgondii IFNg -83
CC(C)CCN1C2(CCN(C(=O)c3ccno3)C2)c2ccccc2S1(=O)=O (stereo not given)	none
CN1C(=O)CCc2cc(NC(=O)c3ccc(F)cc3Cl)ccc21	none
CCCCNC(=O)c1ccc(-c2nc(CN3CCc4ccccc43)c(C)o2)cc1	none
Cc1ccc(C(=O)N2CCC3(CC2)Nc2cc(F)ccc2-n2cccc23)cc1	none
COc1cccc(S(=O)(=O)N2C[C@@H]3N[C@H](C2)C3c2ccc(-c3ccccc3F)cc2)c1 (stereo not given in full)	none
Cc1oc(-c2ccc(NC(=O)c3ccc(Cl)cc3)cc2)nc1Cn1cccn1	Tgondii IFNg -85
Cc1ccc(-c2nc3ccccc3[nH]2)cc1	none
Cc1ccc(-c2nc(CNS(=O)(=O)c3ccc(C(C)C)cc3)c(C)o2)cc1	Tgondii IFNg -105
CCn1cc(/C=C/c2ccccc2)c(C)n1	none
CN1CC(C(=O)NC2(C)OC3(O)C4CCCN4C(=O)C(Cc4ccccc4)N3C2=O)CC2c3cccc4[nH]cc(c34)CC21 (stereo not given)	none
CNC(=O)c1cnn(-c2nc(N)c3ncn([C@@H]4O[C@H](CO)C(O)C4O)c3n2)c1 (stereo not given in full)	none
Cc1ccsc1/C=N\NC(=O)c1ccc2c(c1)OCO2	none
Cn1cnc(S(=O)(=O)N2C[C@@H](O)COC[C@H]3O[C@H](CC(=O)NCc4cccc(F)c4)CC[C@@H]32)c1	none
O=C(NCc1ccc(Cl)cc1)c1c(O)c2cccnc2n(-c2cccc(F)c2)c1=O	none
N#C/C(=C\c1ccc(O)c(O)c1)C(=O)NC1CCC(CC2CCC(NC(=O)/C(C#N)=C/c3ccc(O)c(O)c3)CC2)CC1 (stereo not given)	Tgondii IFNg -80
CCN(CC)c1ccc(NC(=S)NC(=O)c2ccc(OC)cc2)cc1	none
CC(=O)N1CCc2cc(NC(=O)C3=NN(C4CCS(=O)(=O)C4)C(=O)CC3)ccc21 (stereo not given)	none
COc1cc(OC)c(NC(=O)c2nc(Nc3ccc(C)cc3)c3ccccc3n2)cc1Cl	none
CS(=O)(=O)c1ccc(C(O)[C@H](CF)NC(=O)C(Cl)Cl)cc1 (stereo not given in full)	Tgondii IFNg -77.6!
c1ccc(-c2nc3ccccc3[nH]2)cc1	none
